The nature of test [1]: compounds binding Alexa647 anti-His antibody – biochemical, small-molecule microarray, 635 nm fluorescence, artefact control for SMM control protein annotation, primary screen (AID 1128).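 Also: score merges feature fluorescence with signal-to-noise for each printed compound spot.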 The note with it: higher = more signal.
Test [2] concerns Human papillomavirus type 1a E7 protein (residues 1-88). Kind of test: HPV1a E7 small-molecule binders, primary screen, biochemical, small-molecule microarray, residues 1-88, 635 nm (AID 1129). The conditions noted are these: small-molecule microarray binding, fluorescence 635 nm; higher = more signal.
The target in test [3] is Focal adhesion kinase 1 (Homo sapiens) (UniProt Q05397). Kind of test: PTK2 protein binding on printed compound slides – biochemical, small-molecule microarray, 635/667 nm fluorescence, BSA, DTT, primary screen (AID 1130).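 Also: composite of spot emission at 667 nm and signal to noise over triplicate slides.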 The conditions noted are these: 635 nm fluorescence, higher = more signal.
For test [4], the system named is Fibrinogen (Alexa647-labelled). Kind of test: Alexa647-fibrinogen binding to printed small molecules – biochemical, small-molecule microarray, 635/667 nm fluorescence, artefact control for SMM control-protein annotation, profiling panel (AID 1131).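 Also: z-score merges 667 nm fluorescence with per-spot signal-to-noise over triplicate slides.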 The conditions noted are these: fibrinogen-A647 binding fluorescence, higher = more signal.
The target of test [5] is Follistatin (Homo sapiens) (UniProt P19883). Kind of test: FST protein binding to printed compounds – biochemical, small-molecule microarray, 635/667 nm fluorescence, primary screen (AID 1132). The conditions noted are these: 635 nm fluorescence, higher = more signal.
Test [6] addresses Fibroblast growth factor 2 (Homo sapiens) (UniProt P09038). Kind of test: basic fibroblast growth factor binding to printed compounds – biochemical, small-molecule microarray, 635/667 nm fluorescence, primary screen (AID 1133). The conditions noted are these: FGF2, fluorescence 635/667, higher = more signal.
A short description of test [7]: JC-1 mitochondrial potential readout, lung cancer cells – cell-based, A549, JC-1 fluorescence, basal, 24 h, 100 nL, profiling panel (AID 1138).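 Also: A549 lung adenocarcinoma cells under basal conditions with no added stimulus; test concentration not given here.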 The note with it: higher = more signal.
Another test has as its system Lefty1. Kind of test: Lefty1 protein binding to printed compounds – biochemical, small-molecule microarray, 635/667 nm fluorescence, primary screen (AID 1139). The note with it: fluorescence 635/667, higher = more signal.
In test [8] the test system is wheat germ agglutinin (Triticum aestivum), Alexa647-labelled. Kind of test: Alexa647-WGA lectin binding to printed small molecules – biochemical, small-molecule microarray, 635/667 nm fluorescence, artefact control for SMM control-protein annotation, profiling panel (AID 1140).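 Also: score merges 667 nm feature emission with signal to noise over triplicate slides.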 The conditions noted are these: WGA-A647 binding, 635 nm fluorescence, higher = more signal.

The target in test [9] is Luciferin 4-monooxygenase (Photinus pyralis) (UniProt P08659). Kind of test: inhibition of purified Photinus pyralis luciferase – biochemical, luminescence, purified enzyme, 2006 set, primary screen (AID 1141).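 Also: cell-free assay with purified firefly luciferase at 100 ng per well in PBS; test concentration not given here.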 The note with it: purified firefly luciferase, SteadyGlo luminescence, 30 min; higher = more signal, called active from +8 up or from −8 down.
The test system of test [10] is Wnt5a (protein binding on small-molecule microarray). Kind of test: small molecules binding Wnt5a protein – biophysical, small-molecule microarray, 635/667 nm fluorescence, primary screen (AID 1142).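 Also: fluorescence read at 667 nm with signal to noise per printed feature.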 The conditions noted are these: 635 nm fluorescence, higher = more signal.
Test [11] can be described thus: ATP-based viability of Huh7 replicon cells – cell-based, CellTiter-Glo luminescence, basal, 48 h, cytotoxicity control for HCV replication inhibitor project, primary screen (AID 1143).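 Also: Huh7 hepatoma cells carrying a hepatitis C replication reporter with no stimulus; test concentration not given here.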 The conditions noted are these: higher = more signal, called active from +8 up or from −8 down. A general note: In antiviral work, replicon cells carry a viral genome segment that copies itself.

Test [12] in a line: Pseudomonas biofilm growth suppression – PAO1 strain, BacTiter-Glo luminescence, LB-PBS, primary screen (AID 1144). The conditions noted are these: P. aeruginosa PAO1 biofilm, 12 h, higher = more signal.
A short description of test [13]: basal CRE-LacZ reporter activity in PC12 – cell-based, unstimulated, primary screen (AID 1145). The conditions noted are these: no forskolin, luminescence, 4.5 h, higher = more signal, called active from +8 up or from −8 down.
Test [14] in a line: forskolin-driven CRE-LacZ activity in PC12 – cell-based, CRE-LacZ reporter, forskolin-stimulated, primary screen (AID 1146).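 Also: PC12 cells with 6xCRE LacZ reporter stimulated by forskolin 10 µM; beta-galactosidase reporter signal reflecting CREB driven transcription.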 The note with it: luminescence, 4.5 h, higher = more signal, called active from +8 up or from −8 down.
For test [15], the target named is Streptavidin (Streptomyces avidinii) (UniProt P22629). Kind of test: compounds binding control protein streptavidin – biophysical, small-molecule microarray, 635/667 nm fluorescence, artefact control for SMM compound annotation, primary screen (AID 1147).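 Also: signal reflects streptavidin binding to arrayed compounds as a control protein.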 The note with it: higher = more signal.
Test [16] in a line: probe aInhba binding on compound microarray – biochemical, small-molecule microarray, 635/667 nm fluorescence, primary screen (AID 1148).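 Also: score merges 667nm spot fluorescence with signal-to-noise for antibody binding to printed compounds.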 The note with it: higher = more signal.
Test [17] deals with Torsin-1A (Homo sapiens) (UniProt O14656). Kind of test: TOR1A wild-type binding on microarray – cell lysate, small-molecule microarray, lysate, 635/667 nm, primary screen (AID 1149). The note with it: COS7 hTOR1A-WT lysate, 635 nm fluorescence, higher = more signal.
For test [18] the target is unchanged. Kind of test: torsin A mutant lysate binding on microarrays – cell lysate, small-molecule microarray, COS7 lysate, 635/667 nm fluorescence, primary screen (AID 1150).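 Also: score pools 667 nm emission and signal to noise measuring lysate protein binding.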 The conditions noted are these: COS7 hTOR1A mutant lysate, 635 nm fluorescence, higher = more signal.
In test [19] the test system is Sonic hedgehog protein (Shh). Kind of test: Sonic hedgehog microarray binding compounds – biochemical, small-molecule microarray, 635/667 nm fluorescence, primary screen (AID 1151).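 Also: Shh protein binding to compounds spotted on small-molecule microarray slides; score combines spot fluorescence intensity with signal-to-noise across triplicate slides.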 The note with it: 635 nm fluorescence, higher = more signal.

Calls of active or inactive are those of the source. Unless noted, no rule for the calls is given here.

Chain of Luciferin 4-monooxygenase (Photinus pyralis) (P08659 whole entry, looked up): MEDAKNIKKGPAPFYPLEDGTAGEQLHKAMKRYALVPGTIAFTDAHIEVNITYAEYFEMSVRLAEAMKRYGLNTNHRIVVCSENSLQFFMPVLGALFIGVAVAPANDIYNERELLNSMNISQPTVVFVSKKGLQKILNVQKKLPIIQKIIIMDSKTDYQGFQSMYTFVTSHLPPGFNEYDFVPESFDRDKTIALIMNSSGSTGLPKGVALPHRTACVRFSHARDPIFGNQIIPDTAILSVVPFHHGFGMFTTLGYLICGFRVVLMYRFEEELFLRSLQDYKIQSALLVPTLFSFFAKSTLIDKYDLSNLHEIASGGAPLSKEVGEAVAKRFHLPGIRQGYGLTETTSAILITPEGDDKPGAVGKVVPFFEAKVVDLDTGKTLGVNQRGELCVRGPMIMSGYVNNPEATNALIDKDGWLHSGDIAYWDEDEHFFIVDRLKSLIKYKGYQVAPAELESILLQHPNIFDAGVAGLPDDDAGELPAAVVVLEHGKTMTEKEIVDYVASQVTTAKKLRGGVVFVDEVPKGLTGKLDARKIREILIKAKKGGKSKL
Chain of Torsin-1A (Homo sapiens) (O14656 whole entry, looked up): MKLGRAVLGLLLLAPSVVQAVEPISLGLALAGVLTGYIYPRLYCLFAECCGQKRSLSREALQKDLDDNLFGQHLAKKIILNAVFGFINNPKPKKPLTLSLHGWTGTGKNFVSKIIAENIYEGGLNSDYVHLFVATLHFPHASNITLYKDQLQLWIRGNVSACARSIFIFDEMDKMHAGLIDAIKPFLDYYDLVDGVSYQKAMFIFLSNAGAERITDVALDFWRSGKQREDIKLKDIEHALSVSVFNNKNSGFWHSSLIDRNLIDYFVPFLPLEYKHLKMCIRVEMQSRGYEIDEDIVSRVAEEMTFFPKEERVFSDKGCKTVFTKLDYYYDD
Chain of Streptavidin (Streptomyces avidinii) (P22629 whole entry, looked up): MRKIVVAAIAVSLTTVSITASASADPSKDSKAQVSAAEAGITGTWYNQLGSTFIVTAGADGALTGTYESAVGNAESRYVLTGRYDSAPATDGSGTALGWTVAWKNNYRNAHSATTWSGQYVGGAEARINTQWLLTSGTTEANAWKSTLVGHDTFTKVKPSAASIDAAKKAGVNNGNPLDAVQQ
Chain of Focal adhesion kinase 1 (Homo sapiens) (Q05397 whole entry, looked up): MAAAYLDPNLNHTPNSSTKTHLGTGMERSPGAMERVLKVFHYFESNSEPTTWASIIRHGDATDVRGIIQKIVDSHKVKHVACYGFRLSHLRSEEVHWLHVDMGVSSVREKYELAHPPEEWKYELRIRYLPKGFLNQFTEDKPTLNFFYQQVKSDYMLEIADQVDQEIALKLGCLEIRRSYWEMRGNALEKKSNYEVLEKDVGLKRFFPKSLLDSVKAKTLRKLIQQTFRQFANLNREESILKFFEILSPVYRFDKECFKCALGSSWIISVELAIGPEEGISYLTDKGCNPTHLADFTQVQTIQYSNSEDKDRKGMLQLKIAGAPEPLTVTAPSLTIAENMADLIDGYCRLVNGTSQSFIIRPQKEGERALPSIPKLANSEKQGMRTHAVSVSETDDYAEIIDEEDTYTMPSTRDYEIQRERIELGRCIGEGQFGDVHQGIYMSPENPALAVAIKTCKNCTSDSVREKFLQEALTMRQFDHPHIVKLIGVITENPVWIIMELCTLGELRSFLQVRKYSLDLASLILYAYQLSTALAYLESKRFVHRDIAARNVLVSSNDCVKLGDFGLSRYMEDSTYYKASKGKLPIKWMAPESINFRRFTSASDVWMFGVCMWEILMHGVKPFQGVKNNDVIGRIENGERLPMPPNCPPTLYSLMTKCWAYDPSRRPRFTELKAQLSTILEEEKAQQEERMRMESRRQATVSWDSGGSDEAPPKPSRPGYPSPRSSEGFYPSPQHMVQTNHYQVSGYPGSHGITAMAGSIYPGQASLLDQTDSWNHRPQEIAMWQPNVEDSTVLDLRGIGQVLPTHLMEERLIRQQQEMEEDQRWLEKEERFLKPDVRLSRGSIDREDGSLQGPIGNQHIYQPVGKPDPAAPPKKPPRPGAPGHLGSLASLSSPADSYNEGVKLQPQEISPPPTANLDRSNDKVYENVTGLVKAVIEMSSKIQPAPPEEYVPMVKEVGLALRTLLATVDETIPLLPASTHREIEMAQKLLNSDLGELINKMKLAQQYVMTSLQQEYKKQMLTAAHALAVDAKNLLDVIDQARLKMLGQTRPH
Chain of Follistatin (Homo sapiens) (P19883 whole entry, looked up): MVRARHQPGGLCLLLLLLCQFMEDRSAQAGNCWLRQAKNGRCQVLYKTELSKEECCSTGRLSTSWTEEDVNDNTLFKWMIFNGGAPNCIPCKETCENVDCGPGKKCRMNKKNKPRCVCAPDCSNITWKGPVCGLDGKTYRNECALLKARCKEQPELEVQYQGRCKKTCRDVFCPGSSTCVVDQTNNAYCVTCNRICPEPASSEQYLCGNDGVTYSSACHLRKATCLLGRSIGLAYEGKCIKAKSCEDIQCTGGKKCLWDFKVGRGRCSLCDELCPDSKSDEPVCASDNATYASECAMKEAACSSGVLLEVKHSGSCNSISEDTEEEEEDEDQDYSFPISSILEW
Chain of Fibroblast growth factor 2 (Homo sapiens) (P09038 whole entry, looked up): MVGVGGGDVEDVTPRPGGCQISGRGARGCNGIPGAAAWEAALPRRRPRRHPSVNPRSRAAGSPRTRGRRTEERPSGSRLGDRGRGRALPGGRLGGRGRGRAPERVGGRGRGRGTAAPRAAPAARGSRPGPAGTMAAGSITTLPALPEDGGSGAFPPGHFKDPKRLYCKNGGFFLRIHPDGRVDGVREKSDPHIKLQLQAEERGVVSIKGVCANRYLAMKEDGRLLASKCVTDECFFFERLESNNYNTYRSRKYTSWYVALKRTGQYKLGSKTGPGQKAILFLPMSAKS

As to `O=C1[C@H]2[C@H]3[C@H](O)[C@H](O)CC(=NOC[C@@H](O)COCc4ccco4)[C@@H]3CC[C@H]2C(=O)N1c1ccc(F)cc1F`, the composite z-score in test [1] is -0.0634; in test [2], 0.126; in test [3], -0.358; in [4], -0.313; in [5], 0.532; in [6], 0.646. For the same compound, the composite z-score with Lefty1 was 0.59; in [8], -0.385; in test [10], 0.0016; in test [15], -0.195; in [16], -0.231; with Torsin-1A (Homo sapiens) [17], 1.13. Besides, the composite z-score came out at 0.516 with Torsin-1A (Homo sapiens) [18] and 0.749 in test [19]. Besides, the z-score in [7] was -0.808; in [9] it was 1.03 (inactive); in test [11], -1.7 (inactive); in [12], 1.85 (inactive); in test [13] it was -0.475 (inactive); in [14] it was -0.0097 (inactive).
With `COCCOC(=O)N1C(=O)[C@@]2(c3cc(C#Cc4ccc(OC)cc4)ccc31)[C@H](C(=O)N1CCN(c3ncccn3)CC1)[C@H]1C(=O)O[C@H](c3ccccc3)[C@H](c3ccccc3)N1[C@@H]2c1ccc(OCCO)cc1`, the composite z-score came out at 0.233 in test [1]; 0.202 in test [2]; 0.253 in test [3]; 0.274 in test [4]; 1.26 in test [5]; 1.06 in test [6]. Besides, the composite z-score is 0.786 in the test on Lefty1; 0.769 in test [8]; 0.044 in test [10]; 0.531 in test [15]; 0.397 in test [16]; -0.0983 with Torsin-1A (Homo sapiens) [17]. Besides, the results for the composite z-score (with Torsin-1A (Homo sapiens) [18]; in test [19]) were 0.33 and 1, respectively. In addition, the z-score in test [7] was -1.15; in test [9] it was -0.411 (inactive); in [11] it was -0.151 (inactive); in test [12] it was -0.118 (inactive); in test [13], -0.606 (inactive); in test [14], -0.242 (inactive).
Regarding `COc1ccccc1CN1C(=O)c2ccccc2[C@@H](C(=O)NCC(F)(F)F)[C@@H]1c1ccc(CO)cc1`, the composite z-score in test [1] was 0.218; in [2], 0.993; in [3], 0.391; in [4], 0.532; in test [5], 1.06; in [6], 1.05. The composite z-score in the test with Lefty1 stood at 1.13; in test [8], 0.185; in [10] it was 0.324; in [15] it was 0.299; in test [16], 0.16; with Torsin-1A (Homo sapiens) [17] it was 0.156. Further, the composite z-score with Torsin-1A (Homo sapiens) [18] stood at 0.336; in [19] it was 1.92. For the same compound, the z-score in [7] is 1.13; in test [9], 0.806 (inactive); in [11] it was -1.92 (inactive); in test [12] it was -1.6 (inactive); in [13] it was 0.504 (inactive); in test [14], -1.28 (inactive).
As for `CO[C@H]1COC(=O)[C@H](C)COC(=O)CC=C[C@@H](C)[C@H](OC)COC(=O)CC=C[C@@H]1C`, the composite z-score in test [1] was 0.0475; in test [2] it was -0.774; in [3] it was -0.117; in test [4], -0.217; in [5] it was 1.16; in [6], 1.41. The composite z-score in the test with Lefty1 was 1.15; in test [8], -0.531; in [10], 0.185; in [15] it was -0.436; in test [16], -0.128; with Torsin-1A (Homo sapiens) [17], 1.03. Also, the figures for the composite z-score (in the test with Torsin-1A (Homo sapiens) [18]; in test [19]) were 0.666 and 1.55, respectively. Also, the z-score was 1.11 in [7]; -1.59 (inactive) in [9]; -0.0182 (inactive) in test [11]; -0.272 (inactive) in test [12]; -0.474 (inactive) in test [13]; 0.592 (inactive) in test [14].
For `CCOC(=O)[C@H](Cc1ccccc1)NC(=O)CCC1CC(OC(=O)NCc2ccc3c(c2)OCO3)CC2(CCCC(COC(=O)NCc3ccccc3)O2)O1` (stereo not given in full), the composite z-score in [1] was 1; in test [2] it was 1.12; in test [3] it was -0.108; in test [4], 0.347; in [5] it was 0.725; in test [6] it was 0.69. For the same compound, the composite z-score is 0.688 in the test on Lefty1; 0.335 in test [8]; 0.0594 in [10]; 1.13 in test [15]; -0.168 in test [16]; 0.0156 with Torsin-1A (Homo sapiens) [17]. Also, the figures for the composite z-score (with Torsin-1A (Homo sapiens) [18]; in test [19]) were 0.28 and 0.944, respectively. The z-score in test [7] was 1.64; in test [9], 0.66 (inactive); in test [11], -0.256 (inactive); in test [12], -0.971 (inactive); in [13], -0.155 (inactive); in test [14] it was 0.807 (inactive).

For the origin of these results see PubChem BioAssay.
